# PubChem BioAssay (NCI)
# About 83,000 compounds went through this panel and 20% of them were active in at least one assay; those are over-represented in the sample as a whole.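 Each cell line was grown in a 96-well plate and treated with one concentration of compound for 48 hours. Values below 10 were considered active.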 Unmarked numbers belong to inactive results. Calls of active or inactive are those of the source.
# Columns and labels:
# Experiment in all cases: NCI-60 one-dose screen, 48 h (100 = growth as untreated, 0 = no growth, -100 = all killed)
# Conditions in all cases: 10 µM unless noted
# RPMI-8226 leukemia = test system: RPMI-8226 leukemia
# OVCAR-8 ovarian = test system: OVCAR-8 ovarian
# OVCAR-5 ovarian = test system: OVCAR-5 ovarian
# OVCAR-4 ovarian = test system: OVCAR-4 ovarian
# SK-OV-3 ovarian = test system: SK-OV-3 ovarian
# IGROV1 ovarian = test system: IGROV1 ovarian
# OVCAR-3 ovarian = test system: OVCAR-3 ovarian
# HS 578T breast = test system: HS 578T breast
# NCI/ADR-RES ovarian = test system: NCI/ADR-RES ovarian
# T-47D breast = test system: T-47D breast
SMILES,growth (RPMI-8226 leukemia),growth (OVCAR-8 ovarian),growth (OVCAR-5 ovarian),growth (OVCAR-4 ovarian),growth (SK-OV-3 ovarian),growth (IGROV1 ovarian),growth (OVCAR-3 ovarian),growth (HS 578T breast),growth (NCI/ADR-RES ovarian),growth (T-47D breast)
CCc1[nH]nc(-c2ccc(OC)cc2)c1-c1ccccc1OCCN(CC)CC,97.5%,107%,92.6%,91.4%,91.8%,98.6%,104%,99.4%,100%,97.4%
O=C1CN(CO)C(=O)CN1CO,103%,99.7%,94.6%,111%,111%,105%,113%,101%,103%,107%
COc1cc(C2NC(c3ccc(Cl)cc3)C(C)/C(=N/NC(N)=S)C2C)cc(OC)c1OC (stereo not given),74.2%,87.3%,98%,87%,101%,89.7%,98.6%,98.1%,94.1%,82.7%
Fc1ccc(-c2nc(Nc3ccc(-c4nc5ccccc5[nH]4)cc3)nc(N3CCOCC3)n2)cc1,-73.4% (active),-73.8% (active),-74.7% (active),-73.9% (active),-89.9% (active),-71.2% (active),-95.6% (active),-40.3% (active),-87.5% (active),-64.8% (active)
OCc1nnn(-c2ccccc2)c1CO,101%,109%,112%,99.2%,129%,108%,117%,117%,115%,114%
CCCCc1nc(Cl)c(CO)n1Cc1ccc(-c2ccccc2-c2nn[nH]n2)cc1,115%,103%,101%,109%,106%,104%,111%,110%,105%,110%
CCC(O)C(C)(C)C (stereo not given),122%,103%,114%,118%,110%,112%,123%,95.8%,97.7%,112%
Clc1nc(Cl)c2ncn(-c3ccccc3)c2n1,108%,51.4%,102%,68.9%,88.4%,-48.8% (active),54.9%,12.4%,92.6%,50.6%
COc1ncc(-c2ccc3nccc(C#CCN4CCN(S(C)(=O)=O)CC4)c3c2)cc1NS(=O)(=O)c1ccc(F)cc1F,-30.1% (active),7.2% (active),11.3%,8.24% (active),-11.1% (active),-35.9% (active),-20.7% (active),-13.9% (active),6.28% (active),3.5% (active)
NC(=O)c1ccccc1NC(=O)c1ccccc1Cl,85%,99.4%,108%,98.3%,107%,96%,109%,108%,115%,96.4%
C[N+]1(CCC[N+]2(C)C[C@@H]3[C@H](C2)[C@@H]2C=C[C@H]3C2)CCOCC1 (stereo not given in full),106%,104%,88.9%,112%,99.3%,103%,116%,111%,107%,109%
O=C(CCc1nnc(Cn2ccnc2)o1)c1nc2ccccc2[nH]1,117%,105%,103%,107%,108%,106%,118%,112%,99.8%,102%
c1ccc(N2CCN(c3nncc4ccccc34)CC2)nc1,107%,97.8%,105%,109%,104%,116%,99.9%,109%,109%,101%
COc1ccc(-c2nn(-c3ccccc3)cc2/C=C2\SC(=S)N(CCc3ccc(O)cc3)C2=O)cc1,70.2%,86.5%,99.7%,78.7%,98.8%,78.6%,94%,79.1%,90.3%,56.3%
